# Experimental data from PMC7862700, “An all-to-all approach to the identification of sequence-specific readers for epigenetic DNA modifications on cytosine”.
# Legend:
# Experiment in all cases: DAPPL (digital affinity profiling via proximity ligation, sequencing); 10 mM Tris-HCl pH 7.5, 50 mM NaCl, 1 mM DTT, 4% glycerol, room temperature, 30 min; GST-TFs on glutathione beads, 16-mer random dsDNA library, 0.1% formaldehyde crosslink after washing; high values mean tight binding
# FLI1 = biological target: T1, FLI1 (Homo sapiens, UniProt Q01543 1-452); settings: protein: recombinant; tags: N-terminal GST; dsDNA, one strand shown
# T1 sequence: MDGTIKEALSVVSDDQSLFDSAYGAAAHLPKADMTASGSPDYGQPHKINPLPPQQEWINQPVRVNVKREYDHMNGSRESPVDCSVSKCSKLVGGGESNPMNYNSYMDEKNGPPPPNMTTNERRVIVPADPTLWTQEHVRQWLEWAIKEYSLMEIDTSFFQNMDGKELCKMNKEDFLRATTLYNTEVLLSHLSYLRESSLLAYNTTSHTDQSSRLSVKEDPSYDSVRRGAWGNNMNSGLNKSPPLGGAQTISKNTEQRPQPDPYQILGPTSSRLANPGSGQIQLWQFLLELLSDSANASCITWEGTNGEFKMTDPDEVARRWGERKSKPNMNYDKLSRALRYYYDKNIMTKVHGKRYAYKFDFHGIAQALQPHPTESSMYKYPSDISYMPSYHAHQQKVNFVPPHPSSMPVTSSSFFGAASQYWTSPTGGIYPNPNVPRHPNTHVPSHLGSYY
# Summary of the method: (§1)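 GST fusions of human transcription factors were expressed in yeast and captured with glutathione beads. Once given DNA barcodes and pooled alongside a tag-only sample, they were incubated for 30 min at room temperature with 200 nmole of a random double-stranded 16-mer DNA library in Tris/NaCl/DTT/glycerol buffer, then washed, crosslinked (0.1% formaldehyde), proximity-ligated, PCR-amplified and sequenced on an Illumina NextSeq500. The binding signal of each hexamer is its read frequency for a factor divided by its frequency for the tag-only sample.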
# ELK1 = biological target: T2, ELK1 (Homo sapiens, UniProt P19419 1-428); settings: protein: recombinant; tags: N-terminal GST; dsDNA, one strand shown
# T2 sequence: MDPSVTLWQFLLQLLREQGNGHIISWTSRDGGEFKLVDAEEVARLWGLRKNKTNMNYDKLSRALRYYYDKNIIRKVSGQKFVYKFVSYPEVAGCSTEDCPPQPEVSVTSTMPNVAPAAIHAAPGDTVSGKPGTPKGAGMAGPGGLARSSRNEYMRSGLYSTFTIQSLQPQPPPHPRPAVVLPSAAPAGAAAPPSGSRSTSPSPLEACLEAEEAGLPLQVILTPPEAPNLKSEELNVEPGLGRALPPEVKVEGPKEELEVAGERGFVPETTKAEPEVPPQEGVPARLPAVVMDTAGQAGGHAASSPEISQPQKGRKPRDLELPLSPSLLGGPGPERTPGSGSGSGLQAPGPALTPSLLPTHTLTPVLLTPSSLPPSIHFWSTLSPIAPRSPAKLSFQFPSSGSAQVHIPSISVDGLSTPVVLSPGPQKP
# Summary of the method: as §1
# GABPA = biological target: T3, GABPA (Homo sapiens, UniProt Q06546 1-454); settings: protein: recombinant; tags: N-terminal GST; dsDNA, one strand shown
# T3 sequence: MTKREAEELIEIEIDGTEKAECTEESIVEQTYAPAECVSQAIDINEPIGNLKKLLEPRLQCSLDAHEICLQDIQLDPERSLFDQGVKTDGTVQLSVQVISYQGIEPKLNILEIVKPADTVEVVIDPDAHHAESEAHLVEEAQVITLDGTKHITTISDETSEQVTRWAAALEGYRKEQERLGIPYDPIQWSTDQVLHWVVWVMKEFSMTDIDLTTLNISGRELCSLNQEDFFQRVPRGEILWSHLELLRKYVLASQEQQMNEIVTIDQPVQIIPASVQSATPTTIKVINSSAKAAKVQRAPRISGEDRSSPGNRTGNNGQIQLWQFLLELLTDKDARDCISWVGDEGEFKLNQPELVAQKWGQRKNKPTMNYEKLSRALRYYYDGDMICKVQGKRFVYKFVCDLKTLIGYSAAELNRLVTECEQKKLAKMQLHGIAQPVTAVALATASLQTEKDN
# Summary of the method: as §1
# ERG = biological target: T4, ERG (Homo sapiens, UniProt P11308 1-479); settings: protein: recombinant; tags: N-terminal GST; dsDNA, one strand shown
# T4 sequence: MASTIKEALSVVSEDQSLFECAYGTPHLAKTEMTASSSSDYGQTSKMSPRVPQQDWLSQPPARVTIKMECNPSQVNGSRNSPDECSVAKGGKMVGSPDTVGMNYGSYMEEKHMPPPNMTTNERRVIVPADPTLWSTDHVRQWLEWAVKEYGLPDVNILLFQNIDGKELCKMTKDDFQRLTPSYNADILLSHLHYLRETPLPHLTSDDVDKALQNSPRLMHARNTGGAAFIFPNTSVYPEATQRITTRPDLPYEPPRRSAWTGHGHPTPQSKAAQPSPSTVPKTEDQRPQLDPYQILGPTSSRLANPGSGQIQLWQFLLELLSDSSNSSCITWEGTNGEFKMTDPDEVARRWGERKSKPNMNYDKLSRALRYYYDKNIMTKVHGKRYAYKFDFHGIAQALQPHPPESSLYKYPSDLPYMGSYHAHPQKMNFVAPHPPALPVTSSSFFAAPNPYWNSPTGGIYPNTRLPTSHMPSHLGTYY
# Summary of the method: as §1
# ELF1 = ELF1 (Homo sapiens, UniProt P32519 1-619); settings: protein: recombinant; tags: N-terminal GST; dsDNA, one strand shown
# Summary of the method: as §1
# EHF = biological target: T5, EHF (Homo sapiens, UniProt Q9NZC4 1-300); settings: protein: recombinant; tags: N-terminal GST; dsDNA, one strand shown
# T5 sequence: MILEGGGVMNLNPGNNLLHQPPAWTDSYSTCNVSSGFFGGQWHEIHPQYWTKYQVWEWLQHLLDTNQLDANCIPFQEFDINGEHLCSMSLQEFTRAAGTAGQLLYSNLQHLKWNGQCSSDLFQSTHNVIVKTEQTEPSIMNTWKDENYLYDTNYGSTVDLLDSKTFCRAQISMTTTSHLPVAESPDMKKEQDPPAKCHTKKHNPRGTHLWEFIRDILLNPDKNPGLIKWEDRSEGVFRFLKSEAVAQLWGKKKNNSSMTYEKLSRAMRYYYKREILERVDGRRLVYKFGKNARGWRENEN
# Summary of the method: as §1
# SPI1 = SPI1 (Homo sapiens, UniProt P17947 1-270); settings: protein: recombinant; tags: N-terminal GST; dsDNA, one strand shown
# Summary of the method: as §1
# SPIB = SPIB (Homo sapiens, UniProt Q01892 1-262); settings: protein: recombinant; tags: N-terminal GST; dsDNA, one strand shown
# Summary of the method: as §1
# ELK3 = biological target: T6, ELK3 (Homo sapiens, UniProt P41970 1-407); settings: protein: recombinant; tags: N-terminal GST; dsDNA, one strand shown
# T6 sequence: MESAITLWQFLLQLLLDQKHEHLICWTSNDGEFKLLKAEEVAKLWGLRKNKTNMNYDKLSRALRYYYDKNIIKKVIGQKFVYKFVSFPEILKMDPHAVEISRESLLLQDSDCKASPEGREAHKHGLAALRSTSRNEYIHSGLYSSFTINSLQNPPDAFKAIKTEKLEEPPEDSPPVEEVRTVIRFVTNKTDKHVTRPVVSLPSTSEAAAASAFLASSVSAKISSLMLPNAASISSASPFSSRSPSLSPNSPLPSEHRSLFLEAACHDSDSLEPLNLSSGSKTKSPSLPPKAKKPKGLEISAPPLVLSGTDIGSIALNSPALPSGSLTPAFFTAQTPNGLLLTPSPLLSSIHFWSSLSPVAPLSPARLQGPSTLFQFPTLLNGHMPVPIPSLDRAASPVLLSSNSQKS
# Summary of the method: as §1
# FEV = biological target: T7, FEV (Homo sapiens, UniProt Q99581 1-238); settings: protein: recombinant; tags: N-terminal GST; dsDNA, one strand shown
# T7 sequence: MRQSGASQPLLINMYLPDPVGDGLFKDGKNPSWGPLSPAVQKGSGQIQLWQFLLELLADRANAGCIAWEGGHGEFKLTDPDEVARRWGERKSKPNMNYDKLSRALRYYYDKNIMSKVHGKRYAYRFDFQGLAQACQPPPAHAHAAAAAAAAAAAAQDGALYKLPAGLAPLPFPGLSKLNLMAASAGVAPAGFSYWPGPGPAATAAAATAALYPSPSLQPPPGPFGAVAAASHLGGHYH
# Summary of the method: as §1
# ETV5 = ETV5 (Homo sapiens, UniProt P41161 1-510); settings: protein: recombinant; tags: N-terminal GST; dsDNA, one strand shown
# Summary of the method: as §1
# HSF1 = HSF1 (Homo sapiens, UniProt Q00613 1-529); settings: protein: recombinant; tags: N-terminal GST; chain copies: 3; dsDNA, one strand shown
# Summary of the method: as §1
# SPIC = biological target: T8, SPIC (Homo sapiens, UniProt Q8N5J4 1-248); settings: protein: recombinant; tags: N-terminal GST; dsDNA, one strand shown
# T8 sequence: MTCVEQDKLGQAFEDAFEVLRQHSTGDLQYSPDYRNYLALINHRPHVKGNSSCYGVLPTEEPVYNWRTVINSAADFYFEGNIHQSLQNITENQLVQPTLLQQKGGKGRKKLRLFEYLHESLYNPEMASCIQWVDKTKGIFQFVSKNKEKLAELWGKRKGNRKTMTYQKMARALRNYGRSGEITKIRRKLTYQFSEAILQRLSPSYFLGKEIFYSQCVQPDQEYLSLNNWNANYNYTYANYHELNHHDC
# Summary of the method: as §1
# ELF4 = ELF4 (Homo sapiens, UniProt Q99607 1-663); settings: protein: recombinant; tags: N-terminal GST; dsDNA, one strand shown
# Summary of the method: as §1
# ELK4 = biological target: T9, ELK4 (Homo sapiens, UniProt P28324-2 1-405); settings: protein: recombinant; tags: N-terminal GST; dsDNA, one strand shown
# T9 sequence: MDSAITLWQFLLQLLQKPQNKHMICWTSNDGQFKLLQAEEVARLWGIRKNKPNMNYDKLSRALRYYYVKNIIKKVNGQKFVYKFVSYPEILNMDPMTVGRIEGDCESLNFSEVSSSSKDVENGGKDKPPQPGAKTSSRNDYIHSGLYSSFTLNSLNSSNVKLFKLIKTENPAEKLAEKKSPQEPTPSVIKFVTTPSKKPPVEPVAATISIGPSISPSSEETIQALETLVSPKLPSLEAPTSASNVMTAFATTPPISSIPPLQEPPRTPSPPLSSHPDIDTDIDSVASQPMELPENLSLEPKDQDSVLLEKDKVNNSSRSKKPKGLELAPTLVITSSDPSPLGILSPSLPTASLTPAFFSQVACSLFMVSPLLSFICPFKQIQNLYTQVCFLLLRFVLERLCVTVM
# Summary of the method: as §1
# ETV2 = biological target: T10, ETV2 (Homo sapiens, UniProt O00321 1-342); settings: protein: recombinant; tags: N-terminal GST; dsDNA, one strand shown
# T10 sequence: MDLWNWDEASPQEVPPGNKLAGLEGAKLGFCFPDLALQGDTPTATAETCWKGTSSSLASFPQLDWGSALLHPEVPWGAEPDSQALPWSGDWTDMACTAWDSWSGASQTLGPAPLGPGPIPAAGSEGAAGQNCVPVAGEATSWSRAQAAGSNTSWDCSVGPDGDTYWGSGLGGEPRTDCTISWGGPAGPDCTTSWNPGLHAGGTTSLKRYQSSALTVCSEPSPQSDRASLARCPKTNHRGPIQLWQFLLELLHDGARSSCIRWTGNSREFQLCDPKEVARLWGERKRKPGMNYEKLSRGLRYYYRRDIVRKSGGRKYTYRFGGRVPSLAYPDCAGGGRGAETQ
# Summary of the method: as §1
# ELF3 = biological target: T11, ELF3 (Homo sapiens, UniProt P78545 1-371); settings: protein: recombinant; tags: N-terminal GST; dsDNA, one strand shown
# T11 sequence: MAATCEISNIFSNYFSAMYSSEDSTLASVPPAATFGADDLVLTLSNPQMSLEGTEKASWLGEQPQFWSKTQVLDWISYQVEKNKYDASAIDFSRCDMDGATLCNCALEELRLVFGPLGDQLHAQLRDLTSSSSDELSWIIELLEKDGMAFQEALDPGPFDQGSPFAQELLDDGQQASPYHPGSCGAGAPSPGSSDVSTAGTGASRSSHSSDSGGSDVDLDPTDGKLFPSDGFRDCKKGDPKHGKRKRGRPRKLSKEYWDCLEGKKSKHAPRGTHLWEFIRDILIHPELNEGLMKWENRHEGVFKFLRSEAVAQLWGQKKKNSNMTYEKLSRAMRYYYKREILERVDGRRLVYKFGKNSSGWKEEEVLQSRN
# Summary of the method: as §1
# CRX = CRX (Homo sapiens, UniProt O43186 1-299); settings: protein: recombinant; tags: N-terminal GST; dsDNA, one strand shown
# Summary of the method: as §1
# ETV1 = ETV1 (Homo sapiens, UniProt P50549 1-477); settings: protein: recombinant; tags: N-terminal GST; dsDNA, one strand shown
# Summary of the method: as §1
# Chain of SPIB (Q01892 whole entry): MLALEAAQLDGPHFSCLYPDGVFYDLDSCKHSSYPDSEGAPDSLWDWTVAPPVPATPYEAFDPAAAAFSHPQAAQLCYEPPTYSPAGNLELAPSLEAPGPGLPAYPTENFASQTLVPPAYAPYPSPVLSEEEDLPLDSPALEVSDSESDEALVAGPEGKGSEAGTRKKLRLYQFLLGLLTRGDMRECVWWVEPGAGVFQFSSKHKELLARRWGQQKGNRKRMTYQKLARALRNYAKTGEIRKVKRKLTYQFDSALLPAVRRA
# Chain of ELF1 (P32519 whole entry): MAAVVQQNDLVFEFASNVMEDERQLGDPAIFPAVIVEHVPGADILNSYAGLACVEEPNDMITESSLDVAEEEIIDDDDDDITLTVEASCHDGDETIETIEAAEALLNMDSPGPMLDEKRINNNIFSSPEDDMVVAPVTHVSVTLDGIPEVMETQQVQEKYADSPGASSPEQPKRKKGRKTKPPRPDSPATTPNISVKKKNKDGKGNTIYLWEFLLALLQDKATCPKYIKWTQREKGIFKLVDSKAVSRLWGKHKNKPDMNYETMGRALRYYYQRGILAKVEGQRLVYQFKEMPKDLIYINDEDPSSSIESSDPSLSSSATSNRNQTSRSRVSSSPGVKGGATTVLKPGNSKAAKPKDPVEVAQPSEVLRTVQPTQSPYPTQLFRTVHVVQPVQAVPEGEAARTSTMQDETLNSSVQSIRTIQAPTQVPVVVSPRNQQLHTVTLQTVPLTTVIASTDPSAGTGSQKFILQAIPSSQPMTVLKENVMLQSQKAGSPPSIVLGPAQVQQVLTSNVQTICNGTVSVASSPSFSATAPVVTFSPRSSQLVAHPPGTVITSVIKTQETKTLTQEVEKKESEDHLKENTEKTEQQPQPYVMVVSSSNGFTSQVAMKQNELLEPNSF
# Chain of ELF4 (Q99607 whole entry): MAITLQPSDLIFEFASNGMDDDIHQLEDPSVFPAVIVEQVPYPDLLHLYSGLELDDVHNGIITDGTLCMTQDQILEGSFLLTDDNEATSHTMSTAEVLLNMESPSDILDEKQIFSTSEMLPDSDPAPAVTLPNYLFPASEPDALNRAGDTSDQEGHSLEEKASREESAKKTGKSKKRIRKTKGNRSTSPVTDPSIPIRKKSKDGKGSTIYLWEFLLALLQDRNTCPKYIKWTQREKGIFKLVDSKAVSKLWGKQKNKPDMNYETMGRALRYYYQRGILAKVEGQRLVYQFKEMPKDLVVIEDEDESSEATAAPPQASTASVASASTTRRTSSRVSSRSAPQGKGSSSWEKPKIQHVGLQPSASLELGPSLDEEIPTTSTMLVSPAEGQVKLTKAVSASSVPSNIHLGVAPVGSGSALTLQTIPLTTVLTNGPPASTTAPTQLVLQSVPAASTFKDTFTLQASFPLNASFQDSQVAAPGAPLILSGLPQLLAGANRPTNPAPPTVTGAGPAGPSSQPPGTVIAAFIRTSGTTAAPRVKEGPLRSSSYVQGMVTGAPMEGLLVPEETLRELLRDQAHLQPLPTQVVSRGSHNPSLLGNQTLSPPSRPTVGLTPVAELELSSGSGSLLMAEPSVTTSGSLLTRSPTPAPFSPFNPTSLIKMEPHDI
# Chain of CRX (O43186 whole entry): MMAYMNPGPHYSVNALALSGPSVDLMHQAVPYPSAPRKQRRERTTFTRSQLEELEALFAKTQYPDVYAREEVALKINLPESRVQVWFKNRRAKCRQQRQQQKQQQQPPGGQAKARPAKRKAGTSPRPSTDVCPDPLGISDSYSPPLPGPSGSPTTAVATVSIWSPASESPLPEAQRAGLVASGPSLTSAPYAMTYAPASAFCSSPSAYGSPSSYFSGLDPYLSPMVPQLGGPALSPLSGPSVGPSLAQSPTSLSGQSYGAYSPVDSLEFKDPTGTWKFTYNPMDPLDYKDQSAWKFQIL
# Chain of HSF1 (Q00613 whole entry): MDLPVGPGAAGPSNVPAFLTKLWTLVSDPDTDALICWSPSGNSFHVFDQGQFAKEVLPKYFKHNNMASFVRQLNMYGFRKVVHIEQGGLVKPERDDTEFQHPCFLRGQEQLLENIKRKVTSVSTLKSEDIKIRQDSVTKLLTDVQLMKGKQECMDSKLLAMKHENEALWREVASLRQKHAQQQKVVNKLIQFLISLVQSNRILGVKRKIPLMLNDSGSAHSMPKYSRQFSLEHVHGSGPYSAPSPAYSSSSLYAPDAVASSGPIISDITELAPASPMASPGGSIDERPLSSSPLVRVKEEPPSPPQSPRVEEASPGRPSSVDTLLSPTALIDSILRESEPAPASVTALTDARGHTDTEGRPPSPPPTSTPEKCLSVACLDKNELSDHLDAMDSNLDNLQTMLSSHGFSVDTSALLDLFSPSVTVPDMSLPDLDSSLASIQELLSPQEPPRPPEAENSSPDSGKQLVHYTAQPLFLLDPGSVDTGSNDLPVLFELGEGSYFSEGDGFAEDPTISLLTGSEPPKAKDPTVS
# Chain of ETV5 (P41161 whole entry): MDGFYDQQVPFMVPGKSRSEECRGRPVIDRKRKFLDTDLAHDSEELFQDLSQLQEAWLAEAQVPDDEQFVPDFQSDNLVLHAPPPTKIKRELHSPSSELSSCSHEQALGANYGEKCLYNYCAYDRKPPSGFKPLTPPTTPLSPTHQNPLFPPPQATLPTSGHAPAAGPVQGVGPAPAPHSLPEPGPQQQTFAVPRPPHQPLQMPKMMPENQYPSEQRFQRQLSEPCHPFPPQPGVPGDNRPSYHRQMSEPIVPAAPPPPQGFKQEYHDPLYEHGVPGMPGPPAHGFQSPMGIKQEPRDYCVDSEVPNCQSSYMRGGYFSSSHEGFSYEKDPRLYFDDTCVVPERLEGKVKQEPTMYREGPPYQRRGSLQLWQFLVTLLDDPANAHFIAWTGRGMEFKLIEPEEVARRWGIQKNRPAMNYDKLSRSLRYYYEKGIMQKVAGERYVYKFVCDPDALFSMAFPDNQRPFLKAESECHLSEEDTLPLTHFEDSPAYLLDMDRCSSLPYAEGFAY
# Chain of ETV1 (P50549 whole entry): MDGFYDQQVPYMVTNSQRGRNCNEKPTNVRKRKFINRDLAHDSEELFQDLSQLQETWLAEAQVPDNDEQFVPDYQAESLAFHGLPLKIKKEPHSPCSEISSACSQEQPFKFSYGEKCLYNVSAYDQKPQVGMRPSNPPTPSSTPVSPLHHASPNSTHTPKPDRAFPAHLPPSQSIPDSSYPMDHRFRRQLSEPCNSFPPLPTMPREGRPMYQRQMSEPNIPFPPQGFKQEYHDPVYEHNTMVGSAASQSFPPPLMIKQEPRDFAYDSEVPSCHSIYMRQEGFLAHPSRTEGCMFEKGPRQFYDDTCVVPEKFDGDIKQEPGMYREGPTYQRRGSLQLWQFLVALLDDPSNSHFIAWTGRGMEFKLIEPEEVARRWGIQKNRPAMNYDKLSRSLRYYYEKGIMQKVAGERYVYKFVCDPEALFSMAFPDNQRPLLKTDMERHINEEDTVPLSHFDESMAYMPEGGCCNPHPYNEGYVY
sequence,measurement,setting,value
TAATCC,binding signal,FLI1,"1.29 fold enrichment (6-mer frequency, TF over GST control)"
same,binding signal,ELK1,"1.26 fold enrichment (6-mer frequency, TF over GST control)"
same,binding signal,GABPA,"1.25 fold enrichment (6-mer frequency, TF over GST control)"
same,binding signal,ERG,"1.34 fold enrichment (6-mer frequency, TF over GST control)"
same,binding signal,ELF1,"1.15 fold enrichment (6-mer frequency, TF over GST control)"
same,binding signal,EHF,"1.25 fold enrichment (6-mer frequency, TF over GST control)"
same,binding signal,SPI1,"1.29 fold enrichment (6-mer frequency, TF over GST control)"
same,binding signal,SPIB,"1.28 fold enrichment (6-mer frequency, TF over GST control)"
same,binding signal,ELK3,"1.35 fold enrichment (6-mer frequency, TF over GST control)"
same,binding signal,FEV,"1.24 fold enrichment (6-mer frequency, TF over GST control)"
same,binding signal,ETV5,"1.3 fold enrichment (6-mer frequency, TF over GST control)"
same,binding signal,HSF1,"4.27 fold enrichment (6-mer frequency, TF over GST control)"
same,binding signal,SPIC,"1.14 fold enrichment (6-mer frequency, TF over GST control)"
same,binding signal,ELF4,"1.23 fold enrichment (6-mer frequency, TF over GST control)"
same,binding signal,ELK4,"1.23 fold enrichment (6-mer frequency, TF over GST control)"
same,binding signal,ETV2,"1.2 fold enrichment (6-mer frequency, TF over GST control)"
same,binding signal,ELF3,"1.22 fold enrichment (6-mer frequency, TF over GST control)"
same,binding signal,CRX,"7.84 fold enrichment (6-mer frequency, TF over GST control)"
same,binding signal,ETV1,"1.26 fold enrichment (6-mer frequency, TF over GST control)"
